mHTT-CaM PPI inh = mutant huntingtin-calmodulin interaction inhibitors – biochemical, AlphaScreen, primary screen; inhibition, % at 15 µM; AlphaScreen His-mHTT/GST-CaM binding, luminescence; AID 1671202, 2021; hit rate 3.6% among 190,000; P42858;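 note: 0% = both proteins with DMSO and 100% = one protein alone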
Pf apPOL inh = Pf-apPOL inhibitors, biochemical, fluorescence; Plasmodium falciparum apicoplast DNA polymerase (apPOL); Recombinant Pf-apPOL, molecular beacon fluorescence, 1.5 h; inhibition, % at 10 µM; hit rate 0.25% among 210,000; AID 1794808, 2022
Starred values were filed as active, the others as inactive. Sampled rows, rich in hits. Any-hit rate of the full collection: about 3.6%. Cut-off read from the data, not from the text of the source: active = inhibition above about 50%; inactive = the rest.

How did c1ccc2[nH]c(CCSCCc3nc4ccccc4[nH]3)nc2c1 do in these assays?
mHTT-CaM PPI inh: 17; Pf apPOL inh: -4

What do the screens show for `OCc1cn(-c2ccccc2)nc1-c1cccnc1`?
mHTT-CaM PPI inh: -3; Pf apPOL inh: -1

Results for Cn1c(=O)n(Cc2ccccc2F)c(=O)c2cnc(-c3ccc(Cl)cc3)nc21 ?
mHTT-CaM PPI inh: -7; Pf apPOL inh: 0

What do the screens show for `O=C1Nc2ccc(Cl)cc2/C1=C/c1ccccc1F`?
mHTT-CaM PPI inh: 19; Pf apPOL inh: 7

What do the screens show for `O=C(Nc1ccc2c(c1)OCCCO2)Nc1csc2ccccc12`?
Pf apPOL inh: -1

What do the screens show for `COc1cc(/C=C2\C(=O)NN(c3cccc(Br)c3)C2=O)ccc1OC(C)C`?
mHTT-CaM PPI inh: 3; Pf apPOL inh: 2

How did Cc1ccc(N2C=C(C(=O)N3CCCCC3)S(=O)(=O)c3ccccc32)cc1Cl do in these assays?
mHTT-CaM PPI inh: -7; Pf apPOL inh: -2

How did CCOC(=O)NCC1(C)CC(NC(=O)OCC)CC(C)(C)C1 (configuration not stated) do in these assays?
mHTT-CaM PPI inh: -1; Pf apPOL inh: -2

What do the screens show for `COc1ccc(C2Nc3c(cccc3C(F)(F)F)C3C=CCC32)cc1[N+](=O)[O-]` (configuration not stated)?
mHTT-CaM PPI inh: 38; Pf apPOL inh: -9

Results for CCOC(=O)c1ccccc1NC(=O)CSc1nnc(-c2c[nH]c3ccccc23)n1C ?
mHTT-CaM PPI inh: 1; Pf apPOL inh: -11

How did O=C(Nc1ccc2c(c1)OCO2)C1CCN(c2cc(N3CCCC3)ncn2)CC1 do in these assays?
mHTT-CaM PPI inh: 61*; Pf apPOL inh: -6

How did CC1=C(C(=O)NCCN2CCN(Cc3ccccc3)CC2)C2(CCCCC2)OC1=O do in these assays?
mHTT-CaM PPI inh: 0; Pf apPOL inh: -2

Results for Cc1[nH]nc(SCC(=O)Nc2cccc(Cl)c2)c1[N+](=O)[O-] ?
mHTT-CaM PPI inh: 5; Pf apPOL inh: 4

What do the screens show for `COc1ccc(NC(=O)Nc2cc(C)ccn2)cc1`?
mHTT-CaM PPI inh: -3; Pf apPOL inh: -4

What do the screens show for `Cc1cccc(N(CC(=O)Nc2ccc(F)cc2)S(=O)(=O)c2ccccc2)c1C`?
mHTT-CaM PPI inh: 100*; Pf apPOL inh: 32

How did COc1cccc(C2CC(=O)C3=C(C2)Nc2ccccc2NC3c2ccc(C)s2)c1 (configuration not stated) do in these assays?
mHTT-CaM PPI inh: 28; Pf apPOL inh: -6

How did Cc1cc(C(=O)N2CCC(c3nnc(-c4ccc(F)cc4)o3)CC2)c(C)o1 do in these assays?
mHTT-CaM PPI inh: 100*; Pf apPOL inh: -5

Results for CCc1ccc(-n2nc3ccc(NC(=O)c4ccccc4OC)cc3n2)cc1 ?
mHTT-CaM PPI inh: -9; Pf apPOL inh: -8

What do the screens show for `CC1CN=C2C=C(N3CCN(C(=O)NCc4cccc(F)c4)CC3)N=CN21` (configuration not stated)?
mHTT-CaM PPI inh: 4; Pf apPOL inh: 2

Results for Cc1cc(C)nc(NC(c2ccco2)c2ccc3cccnc3c2O)n1 (configuration not stated) ?
mHTT-CaM PPI inh: 100*; Pf apPOL inh: -3

What do the screens show for `CCc1noc(C2CCCCN2Cc2nc(CCOC)no2)n1` (configuration not stated)?
mHTT-CaM PPI inh: -1; Pf apPOL inh: -4

How did CCOC(=O)c1cc(C)n(Cc2ccncc2)c1C do in these assays?
Pf apPOL inh: -9

How did CC(C)c1noc(-c2cccnc2N2CCCN(Cc3ccccc3F)CC2)n1 do in these assays?
mHTT-CaM PPI inh: -33; Pf apPOL inh: -1

Results for Cc1cccc(-n2nc3c(c2NC(=O)c2ccc(Br)o2)CSC3)c1 ?
mHTT-CaM PPI inh: 64*; Pf apPOL inh: -10

Results for O=C(Cc1ccccc1)Nc1cccc(-c2nc3ccccc3s2)c1 ?
mHTT-CaM PPI inh: 3; Pf apPOL inh: -1

What do the screens show for `N/C(=N\OS(=O)(=O)c1ccc(Cl)cc1)c1ccccn1`?
mHTT-CaM PPI inh: active; Pf apPOL inh: 4

What do the screens show for `COc1ccc(O)c(C2=NC3(CCN(C(C)C)CC3)NC(c3ccccc3O)C2)c1` (configuration not stated)?
mHTT-CaM PPI inh: 29; Pf apPOL inh: -2

Results for COc1ccccc1NC1=CC(=NS(=O)(=O)c2ccccc2)c2ccccc2C1=O ?
mHTT-CaM PPI inh: 94*; Pf apPOL inh: 3

How did OCCN=Cc1c(O)n(-c2c(Cl)cccc2Cl)c2ccccc12 do in these assays?
mHTT-CaM PPI inh: 85*; Pf apPOL inh: -1

How did COc1cccc(NC(=O)N2CCN(c3ccc(Nc4cc(C)ccn4)nn3)CC2)c1 do in these assays?
mHTT-CaM PPI inh: 99*; Pf apPOL inh: -7

Results for CCN(CC)c1nc(C)nc2sc(C(=O)Nc3cc(OC)c(OC)c(OC)c3)c(C)c12 ?
mHTT-CaM PPI inh: 51*; Pf apPOL inh: -4

Results for COc1cc(-c2c(NC(=O)C(C)C)oc3c(C)cccc3c2=O)cc(OC)c1OC ?
mHTT-CaM PPI inh: -4; Pf apPOL inh: -15

Results for CC(=O)N1CCCC1c1nc2cc(-c3ccc(N(C)C)cc3)ccc2o1 (configuration not stated) ?
mHTT-CaM PPI inh: 86*; Pf apPOL inh: -10

How did Cc1cccc2nnc(N3CCCC(C(=O)NCc4ccc(Cl)cc4)C3)n12 (configuration not stated) do in these assays?
mHTT-CaM PPI inh: 6; Pf apPOL inh: -4

How did O=C(Nc1nnc(-c2ccc(F)cc2)o1)c1ccc(S(=O)(=O)N2CCc3ccccc3C2)cc1 do in these assays?
mHTT-CaM PPI inh: 4; Pf apPOL inh: -67

Results for O=C1S/C(=C\c2ccccc2F)C(=O)N1CNc1cccc([N+](=O)[O-])c1 ?
mHTT-CaM PPI inh: -2; Pf apPOL inh: -2

How did CC1C(=O)N(Cc2cn(Cc3ccco3)nn2)CCS(=O)(=O)N1Cc1ccc(-c2cccc(N(C)C)c2)cc1 (configuration not stated) do in these assays?
mHTT-CaM PPI inh: 64*; Pf apPOL inh: -2

How did Cc1ccc(S(=O)(=O)N2CCC(c3nc(C(=O)N4CCOCC4)c(C)o3)CC2)cc1C do in these assays?
mHTT-CaM PPI inh: 12; Pf apPOL inh: -2

What do the screens show for `CN(C)S(=O)(=O)c1ccc(C(=O)Nc2nnc(-c3ccc(F)cc3)o2)cc1`?
mHTT-CaM PPI inh: 15; Pf apPOL inh: -43

Results for COc1ccc(/C=C2\C(=O)c3ccccc3C2=C(C#N)C#N)cc1OC ?
mHTT-CaM PPI inh: 92*; Pf apPOL inh: -1

Results for COc1cc(C(O)CO)ccc1O (configuration not stated) ?
Pf apPOL inh: -5

What do the screens show for `CCOc1ccc(C2CC(c3cccc(OC)c3)n3nc(N)nc3N2)cc1` (configuration not stated)?
mHTT-CaM PPI inh: 16; Pf apPOL inh: -5

How did Cc1nc2ccc(NC(=O)N3CCCC3)cc2nc1C do in these assays?
mHTT-CaM PPI inh: 0; Pf apPOL inh: 1

How did Cc1nc2c(C(=O)NC3CC3)cnn2c(C)c1Cc1cccc(Cl)c1 do in these assays?
mHTT-CaM PPI inh: 97*; Pf apPOL inh: -8

How did COc1ccc(-n2c(SCC(=O)NC3CCCCC3)nc3n[nH]c(C)c3c2=N)cc1 do in these assays?
mHTT-CaM PPI inh: 79*; Pf apPOL inh: -3

How did Cc1nn(-c2ccccc2)c2sc(C(=O)Nc3ccc(C)c4ncccc34)cc12 do in these assays?
mHTT-CaM PPI inh: 21; Pf apPOL inh: 5
